The campaign covered roughly 5,500 compounds. About 2,000 (36%) were called active. Not shown: some 18% with an inconclusive outcome. No stated cut-off is given here; in the data, active means normalized growth mostly below about 0.91 (no sharp cut-off); inconclusive means no clear call, values can overlap the other calls; inactive means mostly above about 0.92. This is one part of the list.
Experiment: chemical genetic growth profiling, strain panel (AID 1159580);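 further: tested at 20 µM; growth read once vehicle control cultures reached saturation at 30 °C; 1 = growth at the plate median or of vehicle wells; lower values mean less growth of the strain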
Conditions: S. cerevisiae deletion strains, growth OD

Measured: normalized growth

C=CCN1CC[C@]23c4c5ccc(O)c4O[C@H]2/C(=N\NC(=O)c2ccccc2)CC[C@@]3(O)[C@H]1C5
inactive: locus YAL013W, strain DEP1, hits give low values 0.989 | locus YAL040C, strain CLN3, hits give low values 1.06 | locus YCL061C, strain MRC1 (second series), hits give low values 0.987 | locus YDR363W, strain ESC2, hits give low values 0.998 | locus YER002W, strain NOP16, hits give low values 1.03 | locus YGR078C, strain PAC10, hits give low values 0.985 | locus YNL153C, strain GIM3, hits give low values 0.983 | locus YNL175C, strain NOP13, hits give low values 0.993 | locus YNL197C, strain WHI3, hits give low values 0.996 | locus YNL224C, strain SQS1, hits give low values 1 | locus YOR083W, strain WHI5 (second series), hits give low values 0.991 | locus YPL241C, strain CIN2, hits give low values 0.996
